# Experimental data taken from PubChem BioAssay (Tox21).
# Records with an inconclusive call do not appear. Where a call stands in place of a potency, no number is given. Calls of active or inactive are those of the source. Calls come from the whole dose curve; as a rule, active = well fitted curve in the direction sought with a large enough effect in the repeat runs; inconclusive = weak or mixed curves; inactive = no such curve, though single readings can be large; an effect the other way counts as inactive or inconclusive. Non-standard residues stand in square brackets, D forms with d. Residues, ends and D or L forms follow the SMILES beside them. pGlu = O=C1CC[C@@H](C(=O)O)N1
# Assays:
# [1] = qHTS assay to identify small molecule antagonists of the glucocorticoid receptor (GR) signaling pathway - cell viability counter screen (AID 720693); note: nearly all actives have a fitted effect of over 55% in size; note: potency is the fitted concentration of half-maximal effect
# [2] = qHTS assay for identifying genotoxic compounds that show differential cytotoxicity against isogenic chicken DT40 cell lines with known DNA damage response pathways - wild type cell line (AID 743012); note: nearly all actives have a fitted effect of over 60% in size; note: potency is the fitted concentration of half-maximal effect
# In short: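 Viability of DNA repair-proficient chicken DT40 cells was assessed by CellTiter-Glo luminescence following 40 h compound exposure at 37 C/5% CO2.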
# [3] = qHTS assay for identifying genotoxic compounds that show differential cytotoxicity against isogenic chicken DT40 cell lines with known DNA damage response pathways - Rev3 mutant cell line (AID 743014); note: nearly all actives have a fitted effect of over 55% in size; note: potency is the fitted concentration of half-maximal effect
# [4] = qHTS assay for identifying genotoxic compounds that show differential cytotoxicity against isogenic chicken DT40 cell lines with known DNA damage response pathways - Rad54/Ku70 mutant cell line (AID 743015); note: nearly all actives have a fitted effect of over 60% in size; note: potency is the fitted concentration of half-maximal effect
# [5] = qHTS assay to identify small molecule antagonists of the androgen receptor (AR) signaling pathway - cell viability counter screen (AID 743033; note: nearly all actives have a fitted effect of over 45% in size; note: potency is the fitted concentration of half-maximal effect)
# [6] = qHTS assay to identify small molecule antagonists of the androgen receptor (AR) signaling pathway using the MDA cell line - cell viability counter screen (AID 743041; note: nearly all actives have a fitted effect of over 45% in size)
# In short: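 In this qHTS counter assay, fluorescence intensity after CellTiter-Fluor addition indicated viability of MDA-kb2 AR-luc cells given compounds and R1881 for 16 h at 37C.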
Compound,Potency [1],Potency [2],Potency [3],Potency [4],Potency [5],Potency [6]
O=P(O)(O)OC[C@H](O)CO,inactive,inactive,inactive,inactive,inactive,inactive
CCCCCCCCCCCCCCCCCC(=O)[O][Al],inactive,inactive,inactive,inactive,inactive,inactive
CN1CCC(OC(=O)C(Oc2ccc(Cl)cc2)Oc2ccc(Cl)cc2)CC1,inactive,inactive,inactive,inactive,inactive,inactive
CC1=C(/C=C/C(C)=C/C=C/C(C)=C/C(=O)Oc2c(C)c(C)c3c(c2C)CC[C@@](C)(CCC[C@H](C)CCC[C@H](C)CCCC(C)C)O3)C(C)(C)CCC1,inactive,inactive,inactive,inactive,inactive,inactive
O=C(O)COc1ccc(CCNS(=O)(=O)c2ccccc2)s1,inactive,inactive,inactive,inactive,inactive,inactive
COC(=O)[C@@H](N)CS,inactive,inactive,inactive,inactive,inactive,inactive
COc1ccc(C(=O)CCC(=O)O)c2ccccc12,inactive,inactive,inactive,inactive,inactive,inactive
Nc1ncnc2c1ncn2CCOCP(=O)(O)O,inactive,inactive,inactive,inactive,inactive,inactive
CCCC(=O)Nc1c(I)cc(I)c(CC(CC)C(=O)O)c1I (stereo not drawn),inactive,inactive,inactive,inactive,inactive,inactive
COc1ccc(CC2c3cc(OC)c(OC)cc3CC[N+]2(C)CCC(=O)OCCCCCOC(=O)CC[N+]2(C)CCc3cc(OC)c(OC)cc3C2Cc2ccc(OC)c(OC)c2)cc1OC (stereo not drawn),inactive,inactive,inactive,inactive,inactive,inactive
CCCCc1cc2c(=O)c(C(=O)OC)c[nH]c2cc1OCc1ccccc1,inactive,inactive,inactive,inactive,inactive,inactive
CC(=O)N(CC(C)C(=O)O)c1c(I)cc(I)c(N)c1I (stereo not drawn),inactive,inactive,inactive,inactive,inactive,inactive
CS(=O)(=O)OCCCNCCCOS(C)(=O)=O,inactive,inactive,inactive,inactive,inactive,inactive
CCCCC(O)c1ccccc1 (stereo not drawn),inactive,inactive,inactive,inactive,inactive,inactive
O=C1NCCN1c1ncc([N+](=O)[O-])s1,inactive,inactive,inactive,inactive,inactive,inactive
Cn1nnnc1SCC1=C(C(=O)O)N2C(=O)[C@@H](NC(=O)[C@H](OC=O)c3ccccc3)[C@H]2SC1,inactive,inactive,inactive,inactive,inactive,inactive
C[C@H](N)C(=O)N[C@@H](C)P(=O)(O)O,inactive,inactive,inactive,inactive,inactive,inactive
O=C(CCCN1CCC(C(=O)c2ccc(F)cc2)CC1)c1ccc(F)cc1,inactive,8.41 µM (active),3.76 µM (active),7.5 µM (active),inactive,inactive
CO/N=C(\C(=O)N[C@@H]1C(=O)N2C(C(=O)O)=C(CSc3nnnn3C)CS[C@H]12)c1csc(N)n1,inactive,inactive,inactive,inactive,inactive,inactive
CCOc1cc(-c2nccc3cc(OC)c(OC)cc23)cc(OCC)c1OCC,inactive,4.22 µM (active),6.68 µM (active),8.41 µM (active),inactive,inactive
CN[C@@H]1CCc2[nH]c3ccc(C(N)=O)cc3c2C1,inactive,inactive,inactive,inactive,inactive,inactive
NS(=O)(=O)c1cc2c(cc1Cl)NC(Cc1ccccc1)NS2(=O)=O (stereo not drawn),inactive,inactive,inactive,inactive,inactive,inactive
CC(C)(C)CC(C)(C)c1cc(Cc2cc(C(C)(C)CC(C)(C)C)cc(-n3nc4ccccc4n3)c2O)c(O)c(-n2nc3ccccc3n2)c1,inactive,inactive,inactive,inactive,inactive,inactive
Cc1ccc(/C(=C\CN2CCCC2)c2cccc(/C=C/C(=O)O)n2)cc1,inactive,inactive,inactive,inactive,inactive,inactive

Compound,Potency [1],Potency [2],Potency [3],Potency [4],Potency [5],Potency [6]
N=C(N)c1ccc(OCCCOc2ccc(C(=N)N)cc2Br)c(Br)c1,inactive,5.96 µM (active),8.41 µM (active),6.68 µM (active),inactive,inactive
CC(CC(c1ccccc1)c1ccccc1)NC(C)(C)C (stereo not drawn),inactive,10.6 µM (active),23.7 µM (active),29.8 µM (active),inactive,inactive
c1cnc2cc3c(cc2n1)[C@@H]1CNC[C@H]3C1,inactive,inactive,inactive,inactive,inactive,inactive
CC(C)CN(C[C@@H](OP(=O)(O)O)[C@H](Cc1ccccc1)NC(=O)O[C@H]1CCOC1)S(=O)(=O)c1ccc(N)cc1,inactive,inactive,inactive,inactive,inactive,inactive
CC1(C)S[C@@H]2[C@H](NC(=O)Cc3ccccc3)C(=O)N2[C@H]1C(=O)O,inactive,inactive,inactive,inactive,inactive,inactive
COc1cc(S(C)=O)ccc1-c1nc2ncccc2[nH]1 (stereo not drawn),inactive,inactive,inactive,inactive,inactive,inactive
CC[C@@H]1/C=C(\C)C[C@H](C)C[C@H](OC)[C@H]2O[C@@](O)(C(=O)C(=O)N3CCCC[C@H]3C(=O)O[C@H](/C(C)=C/[C@@H]3CC[C@@H](Cl)[C@H](OC)C3)[C@H](C)[C@@H](O)CC1=O)[C@H](C)C[C@@H]2OC,inactive,inactive,inactive,inactive,inactive,inactive
O=C(Nc1ccc(Br)cc1)c1cc(Br)c(Br)s1,21.3 µM (active),26.6 µM (active),33.5 µM (active),26.6 µM (active),21.3 µM (active),inactive
CC(=O)N[C@@H]([C@@H](O)[C@H](O)[C@H](O)CO)[C@@H](O)CC(=O)C(=O)O,inactive,inactive,inactive,inactive,inactive,inactive
O=P(O)(O)OC[C@H]1O[C@](O)(COP(=O)(O)O)[C@@H](O)[C@@H]1O,inactive,inactive,inactive,inactive,inactive,inactive
c1ccc2c(CCC3CCNCC3)c[nH]c2c1,inactive,13.3 µM (active),29.8 µM (active),26.6 µM (active),inactive,inactive
CC1C(=O)CC2C3(C)CCC2(C(C)C(=O)O)C(=O)C13 (stereo not drawn),inactive,inactive,inactive,inactive,inactive,inactive
C[C@]12C=CC(=O)C=C1CC[C@@H]1[C@@H]2[C@@H](O)C[C@@]2(C)[C@H]1CC[C@]2(O)C(=O)COC(=O)CCC(=O)O,inactive,inactive,inactive,inactive,inactive,inactive
CNC[C@@H]1CC[C@@H](N)[C@@H](O[C@H]2[C@H](O)[C@@H](O[C@H]3OC[C@](C)(O)[C@H](NC)[C@H]3O)[C@H](N)C[C@@H]2N)O1,inactive,inactive,inactive,inactive,inactive,inactive
C[C@H](O)[C@H](O)[C@H]1CNc2nc(N)[nH]c(=O)c2N1,inactive,inactive,inactive,inactive,inactive,inactive
Nc1nc2[nH]cc(CCc3ccc(C(=O)N[C@@H](CCC(=O)O)C(=O)O)cc3)c2c(=O)[nH]1,inactive,0.0266 µM (active),0.0119 µM (active),0.0106 µM (active),inactive,inactive
Nc1nc(=O)n([C@@H]2CS[C@H](CO)O2)cc1F,inactive,inactive,inactive,inactive,inactive,inactive
CC[C@H](C)[C@H](NC(=O)[C@H](Cc1ccccc1)NC(=O)[C@H](C)NC(=O)[C@H](CC(=O)O)NC(=O)[C@H](CCCCN)NC(=O)[C@H](CO)NC(=O)[C@@H]1CCCN1C(=O)[C@@H]1CCC(=O)N1)C(=O)NCC(=O)N[C@@H](CC(C)C)C(=O)N[C@@H](CCSC)C(N)=O ([pGlu]PSKDAFIGLM-NH2),inactive,inactive,inactive,inactive,inactive,inactive
O=S(=O)(O)Oc1ccc(C(c2ccc(OS(=O)(=O)O)cc2)c2ccccn2)cc1,inactive,inactive,inactive,inactive,inactive,inactive
CN(C(=O)CO)c1c(I)c(C(=O)NCC(O)CO)c(I)c(C(=O)NCC(O)CO)c1I (stereo not drawn),inactive,inactive,inactive,inactive,inactive,inactive
CCOC(=O)Cc1cccc(-c2cc(CCCCCCc3ccc(O[C@H]4O[C@H](COC(C)=O)[C@@H](OC(C)=O)[C@H](OC(C)=O)[C@@H]4OC(C)=O)c(-c4cccc(CC(=O)OCC)c4)c3)ccc2O[C@H]2O[C@H](COC(C)=O)[C@@H](OC(C)=O)[C@H](OC(C)=O)[C@@H]2OC(C)=O)c1,inactive,inactive,inactive,inactive,inactive,inactive
CCCCCCCCCCCCCCCC(=O)OC[C@@H](NC(=O)C(Cl)Cl)[C@H](O)c1ccc([N+](=O)[O-])cc1,inactive,inactive,inactive,inactive,inactive,inactive
C/C=C(/CC[C@@H](C)[C@H]1CC[C@H]2C3=CC[C@H]4[C@H](C)[C@@H](O)CC[C@]4(C)[C@H]3CC[C@]12C)C(C)C,inactive,inactive,inactive,inactive,inactive,inactive
CN1[C@@H]2CCC[C@H]1CC(NC(=O)c1nn(C)c3ccccc13)C2 (stereo partly drawn),inactive,inactive,inactive,inactive,inactive,inactive
